Source: PubChem
Rows were chosen to be rich in hits. Some 0.83% of all compounds tested hit in one or more screens of this group.
Candida biofilm = kills Candida albicans biofilms. C. albicans biofilm + clotrimazole, Alamar Blue. AID 834. 85,000 tested, 0.14% active. inhibition, % at 6 µM;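 active = inhibition above 20%; inactive = inhibition below 20%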;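 also: preformed 24 hr biofilms exposed to compound for 48 hr; 0% = biofilm without compound and 100% = blank killed by clotrimazole plus chlorhexidine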
MRP resist rev = reverses drug resistance mediated by MRP | H69AR cells + 2 uM doxorubicin, CellTiter-Glo, 72 h | 85,000 tested, 0.04% active | AID 602 | differential viability (reversal), % at 10 µM;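 active = viability drop by adding the cancer drug above about 55%, with treated viability meeting a 40% cutoff, limit read from the data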;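 also: viability without doxorubicin minus viability with 2 µM doxorubicin for each compound; larger differential means the compound sensitizes cells more to doxorubicin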
Smad3 FoxH1 inh = inhibitors of human Smad3 transcription factor binding | TR-FRET Smad3/Dy647-FoxH1 peptide binding, europium anti-His | 88,000 tested, 0.29% active | inhibition, % at 25 µM | P84022 | AID 630;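 active = compounds that reduce the energy-transfer binding signal between the protein and its labelled peptide by more than half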;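 also: 0% = Smad3 plus labelled peptide maximal FRET and 100% = peptide-only background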
Target sequence (P84022 whole entry, looked up): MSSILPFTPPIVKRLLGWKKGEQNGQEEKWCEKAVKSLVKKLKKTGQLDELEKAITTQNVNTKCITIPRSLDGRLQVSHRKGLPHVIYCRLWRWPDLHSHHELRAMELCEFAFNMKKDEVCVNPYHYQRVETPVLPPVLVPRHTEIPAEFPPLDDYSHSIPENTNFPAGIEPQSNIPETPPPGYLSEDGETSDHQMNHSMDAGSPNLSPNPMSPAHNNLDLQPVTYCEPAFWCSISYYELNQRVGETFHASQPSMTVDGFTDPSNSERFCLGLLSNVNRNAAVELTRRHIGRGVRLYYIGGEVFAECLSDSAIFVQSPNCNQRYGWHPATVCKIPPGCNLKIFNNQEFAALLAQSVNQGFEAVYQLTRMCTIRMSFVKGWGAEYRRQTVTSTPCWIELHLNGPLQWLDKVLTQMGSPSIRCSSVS
MRP1 act = activators of MRP-1 | H69AR cells + doxorubicin, viability rescue, CellTiter-Glo | AID 799 | 140,000 tested, 0.61% active | viability increase, % at 10 µM;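 active = viability gain under doxorubicin at or above a set limit, the compound median plus 3 SD, cut at about 4.7% in these data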;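 also: MRP-1 overexpressing cells given doxorubicin 25 µM after compound pretreatment; 18-22 h compound pretreatment then 72 h with doxorubicin before readout; 0% = doxorubicin-only wells and 100% = vehicle-treated cells without doxorubicin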
An asterisk follows results filed as active; x = not tested or not shown; [ ] = another dose, or the depositor's remark.

SMILES	Candida biofilm	MRP resist rev	Smad3 FoxH1 inh	MRP1 act
CCOC(=O)c1c(-c2ccc(C)o2)csc1NC(=O)CN1CCOCC1	4	10	3	-1
O=C(Cn1c(COc2ccc(Cl)cc2)nc2ccccc21)NCC(F)(F)F	x	x	x	5.6*
COc1ccc(CNc2nc(NCc3ccc(OC)cc3)n(C(=O)c3ccccc3[N+](=O)[O-])n2)cc1	x	x	x	5.4*
O=C(Cn1c(COc2ccccc2)nc2ccccc21)Nc1cc(Cl)cc(Cl)c1	x	x	x	-3
COc1ccc(NC(=O)CC2C(=O)N(c3ccc(F)cc3)C(=S)N2NC(=O)c2ccccc2)cc1 (stereo not drawn)	x	x	x	6.4*
O=C1/C(=C\c2ccco2)SC(=S)N1c1ccccc1	x	x	x	4.7*
Cc1cc(Br)ccc1NC(=O)CNC(=O)CN(C)Cc1nc2ccccc2c(=O)[nH]1	3	-19	5	4.9*
C/C(=N\NS(=O)(=O)c1ccc(C)cc1)P(=O)(O)O	x	x	6	x
Cc1nnc(NC(=O)CSc2cn(CCNC(=O)c3ccccc3)c3ccccc23)s1	7	6	1	-2
O=c1oc2ccccc2cc1-c1csc(NN=C2CCCCC2)n1	x	x	x	0
NC[C@H]1O[C@H](n2cnc3c(=O)[nH]c(N)nc32)[C@@H](O)[C@@H]1O	x	x	-6	x
Nc1c(N2CCCC2)cc(Cl)c2nonc12	10	-11	58*	-2
C[C@@]1(CCOCc2ccccc2)NC(=O)NC1=O	x	x	-11	x
O=C(/C=C/NNC(=O)c1cccc(Br)c1)c1cccc(Br)c1	1	-15	-2	-2
CCn1c(COc2ccc(C)cc2)nnc1SCC(=O)C(C)(C)C	-3	-1	-10	2
O=C(CSc1ncn[nH]1)N1N=C2/C(=C/c3ccco3)CCCC2C1c1ccco1 (stereo not drawn)	3	-6	13	8.4*
O=C1c2ccccc2C(=O)c2c(Nc3cc4c5c(ccc6c7ccc8c9c(cc(Nc%10cccc%11c%10C(=O)c%10ccccc%10C%11=O)c(c3c56)c97)-c3ccccc3C8=O)C(=O)c3ccccc3-4)cccc21	x	x	73*	x
COC(=O)C(NC(=O)C(CC(C)C)NC(=O)C1CCC(C)CC1)C(C)C (stereo not drawn)	0	-3	-10	-3
COc1ccc(N2C(=O)CCC(C(=O)O)C2c2ccc(F)cc2)cc1 (stereo not drawn)	-1	13	2	1
O=C(O)c1cccc(OCCO)c1	x	x	-1	x
COc1ccc(/C=N/NC(=S)Nc2cccc(C(=O)O)c2)cc1OC	x	x	x	4
CCCn1c(N)c(C(=O)CSc2nnnn2-c2ccc(O)cc2)c(=O)n(C)c1=O	83*	13	3	-3
COc1ccc(CC(NC(C)=O)C(=O)NC2CCN(C(=O)Nc3ccc(Cl)cc3)CC2)cc1OC (stereo not drawn)	-3	9	79*	-1
Nc1c(N2CCOCC2)cc(Cl)c2nonc12	4	-4	-9	-1
C=CCSC1=NC(=O)/C(=C/c2cccs2)S1	x	x	x	8.8*
SMILES	Candida biofilm	MRP resist rev	Smad3 FoxH1 inh	MRP1 act
C/C(=N\O)[C@@H]1C[C@H](CC(=O)O)C1(C)C	x	x	-1	x
CO[C@@H]1/C=C\O[C@]2(C)Oc3c(C)c(O)c4c(O)c(c(CN5CCN(C)CC5)c(O)c4c3C2=O)NC(=O)C(C)=C/C=C\[C@@H](C)[C@@H](O)[C@H](C)[C@@H](O)[C@H](C)[C@H](OC(C)=O)[C@@H]1C	x	x	7	x
CN(C)Cc1cc(C(C)(C)C)ccc1-c1ccc(C(C)(C)C)cc1CN(C)C	x	x	70*	x
c1ccc2c(c1)Nc1nccnc1S2	x	x	x	5.1*
Cc1cccc(-n2c(SCC(=O)Nc3ncc(Cl)cc3Cl)nc3ccccc32)c1	x	x	x	5.9*
COC(=O)CC[C@@H](C)[C@@H]1CC[C@@H]2[C@H]3CC[C@H]4C[C@@H](O)CC[C@]4(C)[C@@H]3CC[C@]21C	x	x	37	x
Clc1ccc(-n2ncc3c(NCC4CCCO4)ncnc32)cc1 (stereo not drawn)	23*	-49	-14	-2
Cc1ccsc1C(=O)NNC(=O)Nc1ccc(Cl)c(Cl)c1	x	x	x	0
CN1[C@@H]2CC(OC(=O)[C@@H](CO)c3ccccc3)C[C@H]1[C@H]1O[C@H]12 (stereo partly drawn)	x	x	-12	x
CC(C)NC(=O)c1ccc(COCC(F)(F)C(F)F)cc1	0	22	65*	0
C[C@@]12CCC(=O)C=C1CC[C@H]1[C@H]2[C@@H](O)C[C@]2(C)[C@@H]1CC[C@@]2(O)C(=O)COC(=O)C1CCCC1	x	x	28	x
NS(=O)(=O)c1cc(C(=O)O)c(O)c2ccccc12	x	x	17	x
O=C(/C=C/c1cccs1)Nc1ccc(N2CCOCC2)c(S(=O)(=O)Nc2ccccc2Cl)c1	x	x	x	-2
O=[N+]([O-])c1ccc2c(c1)Cc1cc(N=Cc3ccc4c(c3)OCO4)ccc1-2	x	x	2	x
COC(=O)c1sc2ncn(-n3c(C)ccc3C)c(=O)c2c1C	5	6	60*	-1
Oc1c(C(c2cccs2)N2CCN(c3cccc(Cl)c3)CC2)sc2ncnn12 (stereo not drawn)	5	-23	2	11*
N#Cc1nc(COc2ccccc2)oc1N1CCCCCC1	7	5	-8	6.3*
O=C(CCN1CCCCC1)N1CCc2c([nH]c3ccccc23)[C@H]1c1cccnc1	x	x	-8	x
COc1ccc2c(c1)CCc1sc(NC(=O)c3ccc(C)cc3)nc1-2	8	6	-5	4.9*
Nc1nnc(CSCc2ccc(Cl)cc2Cl)s1	x	x	x	2
Nc1nc2n(n1)C(c1cccs1)CC(c1ccc(Br)cc1)N2 (stereo not drawn)	0	21	1	5.8*
CC1=C(C(N)=O)C(c2ccncc2)n2nc(-c3ccccc3Cl)nc2N1 (stereo not drawn)	21*	2	-10	0
CC(=O)NN1C(=O)/C(=C\c2ccccc2)SC1=S	x	x	x	4
Cc1ccc(/C=N/NC(=S)N2CCOCC2)cc1	x	x	x	4
CN(C)c1ccc(C2N([C@H](C#N)c3ccc(N(C)C)cc3)CCCN2[C@@H](C#N)c2ccc(N(C)C)cc2)cc1 (stereo partly drawn)	x	x	3	x
SMILES	Candida biofilm	MRP resist rev	Smad3 FoxH1 inh	MRP1 act
Cc1ccccc1NC(=O)c1cc(S(=O)(=O)N2CCOCC2)ccc1F	0	22	4	-1
Cc1ccc(C=Nc2ccc(N(C)C)cc2)o1	9	65*	6	-2
CC1=C(C(=O)OC(C)C)C(c2cccc(F)c2)N2C(=O)C(C)SC2=N1 (stereo not drawn)	-2	-1	4	5.3*
CCOC(=O)c1c2c(n(C)c1COC)C(=O)C(=O)c1ccc(Br)cc1-2	3	0	75*	x
CNC[C@H](O)c1ccc(O)c(O)c1	x	x	x	7.1*
CC(C)[C@@H]1O[C@H](/C=C/c2ccccc2)OCC1(C)C	x	x	4	x
Cc1onc(-c2ccccc2Cl)c1C(=O)Nc1nnc(-c2ccc(Br)cc2)s1	1	-8	-13	7.2*
O=C(NCCO)c1ccc(Cl)cc1	x	x	58*	x
c1cc(NNc2cccc(-c3nn[nH]n3)c2)cc(-c2nn[nH]n2)c1	x	x	11	x
CC(/C=C1\SC(=S)N(CCCC(=O)Nc2ccc(C(=O)O)cc2)C1=O)=C\c1ccccc1	x	x	x	13*
C[C@H](CN(C)C)C(O)(c1ccccc1)c1ccccc1	x	x	14	x
COc1ccc(C2C(C(=O)OCC(=O)Nc3ccc(C)cc3)CCC(=O)N2c2ccc(OC)cc2)cc1 (stereo not drawn)	3	3	1	0
CC12CCC(C(=O)N(CSC(=S)N/N=C\c3ccccc3Cl)C1=O)C2(C)C (stereo not drawn)	1	12	-7	4
